In the library only some 2.2% were active in any assay of this set; here they are far more common.
Efflux pump mplx = antifungal efflux pump inhibition, Nile Red retention | inhibition, % at 10 µM | S. cerevisiae Candida pump triplex | 0.44% of 330,000 active;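 active means plate passing quality check with inhibition over a set limit, or well fluorescence over plate mean plus 4 SD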;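 further: Nile Red retained in pooled yeast measured as flow cytometry median fluorescence; 0% = buffer negative control and 100% = Enniatin B positive control; higher means more Nile Red kept so more efflux inhibition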
sPLA2-III inh = Inhibits HGIII-sPLA2 liposome hydrolysis, primary screen | inhibition, % at 12.2 µM | Q9NZ20 | 0.56% of 370,000 active | QFRET BODIPY PC-A2 liposome hydrolysis, fluorescence;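 active means inhibition above mean plus 3 SD of compounds lying within the high and low control bounds, cut at about 19% in these data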;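 further: 0% = median of test compound wells and 100% = no enzyme DMSO wells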
Target sequence (Q9NZ20 whole entry, looked up): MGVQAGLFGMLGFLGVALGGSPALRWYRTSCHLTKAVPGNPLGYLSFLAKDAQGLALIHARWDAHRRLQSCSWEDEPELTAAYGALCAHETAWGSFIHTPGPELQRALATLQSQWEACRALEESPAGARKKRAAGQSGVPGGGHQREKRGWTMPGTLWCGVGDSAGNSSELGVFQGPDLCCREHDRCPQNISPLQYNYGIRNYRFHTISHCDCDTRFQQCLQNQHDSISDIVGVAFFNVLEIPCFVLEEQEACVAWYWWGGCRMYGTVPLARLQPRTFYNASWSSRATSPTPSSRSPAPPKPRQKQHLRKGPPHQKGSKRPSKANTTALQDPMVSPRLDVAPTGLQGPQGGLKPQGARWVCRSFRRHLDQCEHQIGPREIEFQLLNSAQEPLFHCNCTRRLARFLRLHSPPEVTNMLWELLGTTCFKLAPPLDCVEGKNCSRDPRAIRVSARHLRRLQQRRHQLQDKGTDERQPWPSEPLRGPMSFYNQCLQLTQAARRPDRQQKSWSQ
SKN-1 inh = C. elegans SKN-1 inhibition; C. elegans VP596 Pgst-4::GFP/RFP ratio, acrylamide-induced, 24 h; inhibition, % at 21.8 µM; 0.49% of 360,000 active; AID 624304;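 active means interference check ratio from 0.5 to 1.5 plus GFP to RFP signal ratio inhibition reaching or exceeding a fixed threshold, cut at about 30% in these data, passing the limit was not always enough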
Mot1-301 SUMO = SUMOylation pathway inhibition by Mot1-301 growth rescue; S. cerevisiae Mot1-301 growth rescue, ATP luminescence, 38.5C; percent above DMSO median, 100 means doubled; growth rescue, % at 18.8 µM; 1% of 320,000 active; AID 2716;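 active means every valid replicate shows activation above 250% relative to neutral control wells; inactive means the rest, any valid replicate at or below 250%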;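 further: OY570 slx delta 5 strain wells were the positive control but not used for scaling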
Active calls of the source: *; · = no result shown; + = active, no number.

SMILES	Efflux pump mplx	sPLA2-III inh	SKN-1 inh	Mot1-301 SUMO
O=C1/C(=C\c2cccs2)SC(=S)N1C1CCS(=O)(=O)C1 (centres undefined)	0	6	39*	268
CC(=O)NC(c1ccc(N(C)C)cc1)c1cc(Cl)c2cccnc2c1O (centres undefined)	·	13	14	·
COc1ccc(OC)c(S(=O)(=O)N2CCC(C(=O)NCc3cccnc3)CC2)c1	0	-1	-3	-19
CCOc1ccc(-c2c(C(=O)N/N=C/c3ccc(C)cc3)nnn2-c2nonc2N)cc1	0	-17	11	71
Nc1c2c(nc3ccc(Br)cc13)N(C1CCCCC1)CC2	2.4*	·	·	-21
Cc1nc2ccc(S(=O)(=O)NCC(=O)N(C)Cc3ccc(F)cc3)cc2s1	·	2	·	·
O=[N+]([O-])c1cccc(-c2c(-c3ccccc3)ncc3cc(F)ccc23)c1	0	7	37*	-10
CC(C)Cn1c(=O)c(C(=O)N/N=C/c2cccc(F)c2)c(O)c2ccccc21	0	2	-1	36
CCOC(=O)c1c(NC(=O)c2cccs2)sc(C)c1CC	0	4	3	-2
COc1cccc(CC2(CO)CCN(S(=O)(=O)c3ccc(OC)cc3OC)CC2)c1	0	-4	11	-6
CC(C)n1nnnc1C1c2ccccc2C(=O)N1Cc1ccco1 (centres undefined)	·	5	14	·
CCN1/C(=C/c2ccc3ccccc3[n+]2CC)C=Cc2ccccc21	0	33*	78	-18
CCOC(=O)[C@@]12CCCC3=C1N(CCC3)C(=O)[C@H]2CC(=O)N1CCN(C(=O)C2CC2)CC1	·	-2	·	·
O=C(/C=C/c1ccccc1)/C=C/c1ccccc1	0	-1	81*	178
CC(C)(C)c1ccccc1NC(=O)Nc1nc(C(N)c2ccccc2)cs1 (centres undefined)	·	3	11	·
Fc1ccc(-c2nnc(-c3ccc(F)cc3)o2)cc1	0	1	39*	-6
CC1(C)OC(c2ccccc2)=C/C(=C/C=C2C(=O)c3ccccc3C2=O)O1	0	3	60*	-10
CCOC(=O)c1ccc(Oc2c(C)oc3c(CN4CCN(C)CC4)c(O)ccc3c2=O)cc1	0	1	-8	357*
COc1ccc(C(C)C)cc1S(=O)(=O)n1cnc(C)c1	0	-2	40*	0
Cc1cnc(C(=O)N(CCCn2ccnc2)C2C(=O)Nc3ccccc3N=C2c2ccccc2)cn1 (centres undefined)	·	-8	37*	·
O=C1/C(=C\c2cc(Br)cc(Br)c2O)SC(=S)N1Cc1ccccc1	1.5*	·	28	197
Clc1ccc2nc(SCc3nnc(-c4ccccc4)o3)[nH]c2c1	0	-23	8	650*
Cc1ccc(C)c(NC(=O)CCOc2ccccc2)c1	0	2	6	71
Cc1ccc(-n2nnnc2CNC(=O)C(=O)c2c[nH]c3ccccc23)cc1C	·	-12	4	·
Cc1[nH]n(-c2ccccc2)c(=O)c1/C=N/c1ccccn1	0	0	51*	-8
SMILES	Efflux pump mplx	sPLA2-III inh	SKN-1 inh	Mot1-301 SUMO
Cc1cnc(NC(=O)CC(C)c2ccccc2)s1 (centres undefined)	0	2	35*	28
COc1cccc(C(=O)N(Cc2cccs2)C2CCS(=O)(=O)C2)c1 (centres undefined)	0	15	5	-2
O=C(Cn1cnc2cc([N+](=O)[O-])ccc2c1=O)Nc1cccc(S(=O)(=O)N2CCCCC2)c1	·	4	0	·
O=C(COC(=O)C12CC3CC(CC(O)(C3)C1)C2)Nc1cccc(Br)c1	·	-30	38*	·
O=C(NCCCN1CCOCC1)c1ccc(S(=O)(=O)N2CCOCC2)cc1	0	-3	-2	-7
CC1CN(CC(O)COc2ccc(C(C)C)cc2)CC(C)O1 (centres undefined)	0	1	-2	326*
CCOC(=O)[C@]12CCCC3=C1N(CCC3)C(=O)[C@@H](CC(=O)NCc1cccc(C(F)(F)F)c1)C2	·	0	·	·
COc1ccc(Cl)cc1NC(=S)N1CCN(C(=O)c2ccco2)CC1	0	-5	-35	357*
NC(=O)c1ccc(NC(=O)CCN2C(=O)c3ccccc3C2=O)cc1	0	14	-16	-6
Cc1cc(C)c(C(CC(=O)c2cccs2)C(C#N)C#N)c(C)c1 (centres undefined)	0	-5	-1	477*
Cn1c(=N)c(S(=O)(=O)c2ccccc2)cc2c(=O)n3ccccc3nc21	0	3	10	311*
O=C(NCCc1ccccc1)OCc1cn(Cc2ccc(F)cc2)nn1	·	0	·	·
CCCCCOC(=O)c1ccc(NC(=O)c2ccco2)cc1	0	-32	71*	-1
COC(=O)CNC(=O)COC(=O)C(Cc1ccccc1)NC(=O)c1ccco1 (centres undefined)	0	-2	13	76
O=C(Oc1ccccc1)N1CCN(c2ccc(F)cc2)CC1	0	6	43*	170
CCOC(=O)CN(C)C(=O)CCc1nnc(-c2ccsc2)o1	0	-2	-10	611*
COc1ccccc1NS(=O)(=O)c1cc(C(=O)NCC(C)(C)N2CCOCC2)ccc1C	0	4	18	7
CSc1c(C#N)c(N)c(C#N)c2c1COC(C)(C)C2	0	-7	41*	1
O=C(NCC(c1ccco1)N1CCCC1)c1ccccc1Sc1ccc(C(F)(F)F)cc1[N+](=O)[O-] (centres undefined)	0	0	9	203
CCOC(=O)C1(C)CCCN(C(=O)c2cccc(C(F)(F)F)c2)C1 (centres undefined)	·	-1	3	·
NC(=O)c1cc2c(s1)-c1cc(Cl)ccc1SC2	0	-3	10	351*
COC(=O)[C@H]1C[C@]2(C/C=C(\C)CCC=C(C)C)c3ccccc3N[C@H]2N1	·	1	·	·
Cc1ccccc1CN1CCN(C(=O)[C@H]2O[C@@H](n3cnc(C(N)=O)n3)[C@H](O)[C@@H]2O)CC1	·	6	·	·
N#CC1=C(N)C2=C(N3CCCCC3)CCCC2C1(C#N)C#N (centres undefined)	0	·	1	-7
O=S(=O)(Nc1ccc(Cl)nn1)c1ccccc1	0	6	17	·
SMILES	Efflux pump mplx	sPLA2-III inh	SKN-1 inh	Mot1-301 SUMO
Cc1c(NC(=O)Cn2cc([N+](=O)[O-])cn2)c(=O)n(-c2ccccc2)n1C	0	-1	2	-26
Nc1[nH]nc2nc(N3CCCC3)nc(-c3ccccc3)c12	0	1	5	-13
CCN1CCN(Cc2ccc(NC(=O)c3cc(NC(=O)c4nccnc4N)cc(OC)c3)cc2C(F)(F)F)CC1	0	-9	16	353*
CN(Cc1ccccc1)S(=O)(=O)c1ccc(NC(=O)C2CCCCC2C(=O)O)cc1 (centres undefined)	0	1	9	2
CC(C)CSc1nc(N2CCOCC2)c2c(c1C#N)CC(C)(C)SC2	0	-2	-27	5
O=C(Nc1nnc(-c2cccc(F)c2)s1)Nc1ccccc1F	0	2	-2	4
O=[N+]([O-])c1ccc(COc2cccc3cccnc23)cc1	0	12	36*	-8

Assay outcomes deposited in PubChem BioAssay by several laboratories.
